# Compound activity (PubChem BioAssay)
# HT1080 IDH1KD tx = qHTS for induction of synthetic lethality in tumor cells producing 2HG: qHTS for the HT-1080-IDH1KD cell line | HT-1080 IDH1 knockdown viability, ATP luminescence, 48 h | Potency, µM (titrated, usually from 46.1 µM), inactives show at the highest dose activity, negative = toxicity, actives largely listed as cytotoxic | actives 2% (n = 360,000);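 further: potency means the concentration at half of the fitted maximal effect; 0% = DMSO wells and -100% = cell-free medium wells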
#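 Using the IDH1-knockdown HT-1080 line run in the same batch and compound series as the NT line, viability after 48 h at 37 °C was determined by CellTiter-Glo luminescence and expressed as % activity.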
# DT40 TDP1 no CPT = qHTS for Inhibitors of human tyrosyl-DNA phosphodiesterase 1 (TDP1): qHTS in cells in absence of CPT | DT40 Tdp1-/- hTDP1 cells, no CPT, ATP luminescence, 48 h | Potency, µM (top dose mostly 46.2 µM), inactives show top-dose activity change, negative = growth inhibition, usual class: inhibitors | actives 15% (n = 420,000); further: potency means the concentration at half of the fitted maximal effect; nearly all actives have a fitted effect of over 55% in size
#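 Growth of hTDP1-complemented DT40 Tdp1-knockout cells is measured by ATP luminescence after at least 48 hr compound exposure at 37 °C, with DMSO substituting for the 20 nM CPT used in the parallel screen.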
# IL1B secr inh = qHTS for Inhibitors of Inflammasome Signaling: IL-1-beta AlphaLISA Primary Screen; THP-1 LPS/ATP IL-1B secretion, AlphaLISA, 16 h; hits give low values; activity change, % at 57.5 µM; actives 4.7% (n = 360,000); AID 743279, 2014; in the data active means activity change below about -50%; inconclusive means mostly about -30% to -49%
#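 Secreted IL-1B measured by AlphaLISA bead assay after 16 h compound exposure of THP-1 cells; compounds (final up to 57.5 uM) added 1 h before LPS (250 ng/mL) and ATP (1.25 mM) stimulation; lower signal means less secretion.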
# HT1080-NT tox = qHTS for induction of synthetic lethality in tumor cells producing 2HG: qHTS for the HT-1080-NT fibrosarcoma cell line; AID 686970, 2013; HT-1080-NT fibrosarcoma viability, CellTiter-Glo ATP luminescence, 48 h; actives 1.6% (n = 360,000); Potency, µM (series often up to 46.1 µM), for the others: at the top dose activity, negative = less viability, hits mostly cytotoxic;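 further: NT is the 2HG producing partner of a matched IDH1 knockdown line; potency means the concentration at half of the fitted maximal effect; 0% = DMSO-treated cells and -100% = media-only wells without cells; nearly all actives have a fitted effect of over 55% in size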
#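 750 cells/well, RPMI + 5% FBS; 2 h settle, compound pin-transfer, 48 h at 37 degrees C. CellTiter-Glo 10 min RT, luminescence. Normalized to DMSO and media-only wells.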
# DT40 TDP1 CPT = qHTS for Inhibitors of human tyrosyl-DNA phosphodiesterase 1 (TDP1): qHTS in cells in presence of CPT. Potency, µM (doses to about 46.2 µM), without a hit: at the highest dose activity change, negative = growth inhibition, most hits filed as inhibitors. actives 12% (n = 420,000). chicken DT40 Tdp1-/-;hTDP1 cells + 20 nM CPT, ATP luminescence, 48 h; further: potency means the concentration at half of the fitted maximal effect; nearly all actives have a fitted effect of over 55% in size
#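 Chicken DT40 Tdp1-/- cells stably complemented with human TDP1 were seeded at 400 cells/well in medium containing 20 nM camptothecin, exposed to pin-transferred compounds, and grown at 37 °C for at least 48 hr. Viability was read as ATP luminescence.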
# Starred values were filed as active, the others as inactive; ? = inconclusive; nt = no result shown; ! = not confirmed by another sample; [ ] = another dose, or the depositor's remark. Rows were chosen to be rich in hits. Some 19% of all compounds tested hit in one or more screens of this group. Unless noted, the call rests on the fitted dose curve; in most records, active means well fitted curve in the direction sought with a large enough effect; inconclusive means small, poorly fitted or top-dose-only effect, or another doubt; inactive means no such curve, though single readings can be large; an effect the other way counts as inactive or inconclusive. Unless noted, on the % scale 0 is the no-effect control and ±100 the full control effect.
SMILES,HT1080 IDH1KD tx,DT40 TDP1 no CPT,IL1B secr inh,HT1080-NT tox,DT40 TDP1 CPT
CCCCCC(=O)Nc1ccccc1N1CCN(c2ccccc2)CC1,4.2%,?,-88.4*,-23.3%,?
Cc1cccc(NC(=O)CSc2nnc(NC(=O)Nc3ccccc3)s2)c1C,nt,?,nt,nt,3.7%
O=c1[nH][nH]c2c1[C@H](c1ccc(F)cc1)O[C@H](CCc1ccccc1)C2,1.7%,-27.7%,-3.8,-16.4%,-5.1%
Cc1cn([C@H]2C[C@H](O)[C@@H](CNCc3cccn3-c3ccncc3)O2)c(=O)[nH]c1=O,8.6%,-14.8%,52.8,11.8%,-11.6%
CC1(C)C2CCC1(CS(=O)(=O)NCc1ccc(C(F)(F)F)cc1)C(=O)C2 (configuration not stated),-19.0%,11.6µM*,-23.3,-18.5%,?
CCOc1ccc(/C=C2\CCC(C3CCCC3)C2=O)cc1OC (configuration not stated),0.0%,?,-15.7,14.8%,?
Cn1c(/C=C/c2ccc(Cl)cc2)c([N+](=O)[O-])c(=O)n(C)c1=O,?,20.6µM*,-99.7*,?,?
COc1ccc(OC)c(CNC(=O)CCC(=O)N2Cc3ccccc3Oc3ncccc32)c1,14.0%,0.0%,3.6,2.8%,-12.8%
OC(COc1cccc2ccccc12)CN1CCCC1 (configuration not stated),-16.5%,-5.2%,-9.3,-2.1%,1.8%
COc1cccc(C(=O)Nc2cccc(OCc3cc(=O)n4c5c(sc4n3)CCCC5)c2)c1,nt,-21.6%,nt,nt,5.0%
Cc1oc2c(c1C(=O)NCc1cccnc1)C(=O)c1ccccc1C2=O,2.59µM*,1.03µM*,-80.6*,4.11µM*,0.92µM*
O=C(CC(=O)NC1CCCCC1)N/N=C/c1ccc(Cl)cc1,-2.1%,-6.5%,25.9,-3.8%,-6.7%
O=C(Nc1cccc(C(F)(F)F)c1)C1CCCN(S(=O)(=O)c2cnc[nH]2)C1 (configuration not stated),-8.8%,-29.7%,15.4,-7.4%,-24.4%
C=CCC[C@@H](Cc1ccc(F)cc1)C(=O)OC[C@@H](Cc1c[nH]c2ccccc12)NC(=O)[C@@H](CC=C)CC(=O)N(CCO)Cc1ccccc1,?,23.1µM*,-19.1,?,?
C[C@@H]1CN([C@@H](C)CO)C(=O)c2cc(C#Cc3cccc(F)c3)cnc2O[C@@H]1CN(C)CC1CCOCC1,-21.6%,?,?,-17.9%,16.4µM*
O=c1[nH]c(Sc2ccc([N+](=O)[O-])cc2[N+](=O)[O-])nc2ccccc12,?,13µM*,-22.5,-14.5%,3.26µM*
Cc1cc(C)c2nc(-c3cccnc3)cc(C(=O)NC(C)c3cnn(C)c3C)c2c1 (configuration not stated),1.5%,?,-10.7,-20.1%,-18.7%
C/C(=N\Nc1nc2ccccc2s1)c1ccc2c(c1)OCO2,-29.9%,-94.4%,12.3,-29.4%,?
COc1ccc(N2CCN(C(=O)NCc3noc4ccccc34)CC2)cc1,nt,-28.2%,nt,nt,?
c1csc(CNc2ccnc(-c3ccoc3)n2)c1,nt,-25.8%,nt,nt,?
Fc1ccccc1N=C1NN=C(c2ccccc2)CS1,?,?,-90.5*,13µM*,?
c1cnc(NCCSSCCNc2ncccn2)nc1,-15.3%,-25.2%,-0.9,-1.1%,-24.0%
CCN(C(=O)COC(=O)/C=C/c1c(C)nn(Cc2ccc(C)cc2)c1C)C1CCS(=O)(=O)C1 (configuration not stated),1.3%,0.5%,29.7,-8.7%,5.4%
CC(=O)Nc1ccc(-c2ccnc3c2CC(C(=O)Nc2ccccc2)O3)cc1 (configuration not stated),18.4µM*,5.8µM*,-26.0,?,4.61µM*
CN(Cc1ccccc1)C(=O)CSc1n[nH]c(N)n1,1.1%,2.7%,-3.6,1.4%,6.2%
SMILES,HT1080 IDH1KD tx,DT40 TDP1 no CPT,IL1B secr inh,HT1080-NT tox,DT40 TDP1 CPT
COc1ccc2[nH]cc(CCNC(=O)c3ccc4ccccc4n3)c2c1,?,?,-3.2,-21.6%,?
Cc1ccc(C2(c3noc(CN(C)Cc4ccccn4)n3)CCCC2)cc1,-8.9%,16.4µM*,-1.4,-2.3%,?
O=c1c2c(nc3nc(SCc4ccccc4)[nH]n13)CCC2,0.5%,-17.0%,18.9,-7.4%,-21.7%
O=C1c2ccccc2C(=O)N1CCc1nc2ccccc2c(=O)n1Cc1ccco1,0.1%,-11.8%,22.8,5.3%,-0.6%
COc1ccccc1NC(=O)CC(c1ccc(OC(C)C)cc1)c1ccccc1OC (configuration not stated),6.7%,20.6µM*,10.4,10.0%,16.4µM*
Cc1nn(Cc2ccc(Cl)cc2)c(C)c1NC(=O)c1c(-c2ccccc2)noc1C,-17.2%,-29.9%,3.6,-14.7%,16.4µM*
CC1(C(=O)OCC(=O)Nc2ccc3ccccc3c2)CC1(Cl)Cl (configuration not stated),0.8%,?,-97.1*,-6.8%,?
CSC(SC)=C(C#N)C(=O)c1ccccc1,20.6µM*,2.59µM*,-89.3*,?,2.06µM*
COc1cccc(CN2CC(C(=O)N3CCCCCC3)CCC2=O)c1 (configuration not stated),5.0%,10.2%,4.9,9.6%,-7.6%
O=c1c2cc(Br)ccc2nc(-c2ccc([N+](=O)[O-])cc2)n1O,-14.2%,-109.2%,35.1,-15.2%,?
COc1ccc(C)cc1-n1nnnc1SCC(=O)Nc1cccnc1Cl,0.6%,20.6µM*,0.0,-0.9%,?
O=C1C=C(c2ccc(Oc3ccccc3)cc2)C[C@@H](c2ccc(F)cc2)C1,-0.1%,?,?,-3.3%,18.4µM*
O=C(CNC(=O)c1ccco1)NCC(=O)OCc1cccc(Cl)c1,-0.9%,-17.0%,-6.9,6.8%,-2.7%
Cc1ccccc1OCC(=O)Nc1nc(-c2ccncc2)cs1,-10.4%,14.6µM*,12.7,-15.5%,20.6µM*
COc1ccccc1CNC(=O)CSc1nnc(C)c2c(C)n(-c3ccccc3)nc12,nt,23.1µM*,nt,nt,20.6µM*
Cc1c(N2C(=O)CS/C2=N\N=C\c2ccc(Br)cc2)c(=O)n(-c2ccccc2)n1C,-1.4%,0.7%,-17.9,4.3%,0.2%
COc1ccc(Nc2nc(N3CCCCC3)c3ccccc3n2)cc1,?,18.4µM*,-101.2*,-24.9%,18.4µM*
CN(Cc1ccccc1)c1cc2c(c3c1ccn3C)C1CCC2O1 (configuration not stated),?,18.4µM*,-2.4,-26.6%,?
